Data as given in PubChem BioAssay (NCATS).
Activity calls are given as the source filed them. Entries that show only a call come without a potency. The call rests on the fitted dose curve; in most records, active means well fitted activation curve with a large enough effect; inconclusive means small, poorly fitted or top-dose-only effect; inactive means flat fitted curve, though single readings scatter.

Test: Confirmation and Secondary Assay for Modulators of Hemoglobin Beta Chain Splicing at IVS2 705 locus (AID 930)
Conditions: HeLa EGFP-705 splicing reporter, GFP fluorescence, 48 h; series mostly up to 46.1 µM
Source text: NIH Chemical Genomics Center [NCGC] NIH Molecular Libraries Screening Centers Network [MLSCN] MLSCN Grant: 1 X01 MH080684-01 PI Name: Dr. Ryszard Kole NCGC Assay Overview: Modulation of Alternative Splicing as Therapy Abnormal splicing is associated with a number of diseases, including cancer and genetic diseases such as cystic fibrosis, muscular dystrophy and beta-thalassemia. Alteration of disease associated splicing patterns provides a promising target for treatment. […] Mutations in the second intron of the b-globin gene at positions 654 or 705 are clinically relevant and cause mis-splicing which results in an out of frame gene product. […] EGFP-705 HeLa Cells as screen system. HeLa cell lines were stably transfected with a construct in which the EGFP (enhanced green fluorescent protein) cDNA was interrupted by the second intron of the beta-globin gene (IVS2-705). The ISV2 intron contains mutations which cause mis-splicing of EGFP and premature termination of EGFP which results in a nonfluorescent protein product. […] Expression of the transgene was driven by the CMV promoter. We concluded that a low molecular weight compound, which restored correct splicing of intron 2 would also generate functional EGFP protein, resulting in a fluorescent signal. Thus, the HeLa cells that express the EGFP-705 construct can be used for validation of splice site specificity of compounds identified in primary screening of the ISV2 654 construct.
NCGC Assay Protocol Summary: Confirmatory Screening. Freshly thawed HeLa EGFP-705 cells were seeded in 5 ul of optimem media (Invitrogen) containing 2 % fetal calf serum (Hyclone) and 1x penicillin/streptomycin (Invitrogen) at a concentration of 500 cells per well in 1536-well plates. Cells were incubated overnight at 37C in 5% CO2. The next day, cells were treated with DMSO, 500 nM antisense ISV2 654 PNA control oligo, or library compound and allowed to grow at 37C in 5% CO2 for 2 days. The PNA oligo blocked the mutation site in the intron and allowed proper (wild type) splicing to occur, resulting in full length EGFP expression and also allowed for optimization of the assay parameters. Plates were read in the Acumen Explorer (TTP Labtech) using 488 nm laser excitation and 500-520 nm emission PMT filter in a 1 x 8 uM capture mode. Fluorescnet objects ranging in size from 5 to 250 uM were measured and the total peak GFP intensity for each well was used for data analysis. Keywords: Thalassemia, beta-thalassemia, beta-globin, EGFP, ISV2 654, ISV2 705, SSO, PNA, antisense, splicing, MLSMR, MLSCN, NIH Roadmap, qHTS, NCGC
In the case of `CC(=O)OC1CC[C@@]2(C)C3CC[C@]4(C)C(=O)CCC4C3CC[C@H]2C1` (stereo not given in full), the Potency is reported as “inactive”.
With `ClC1=C(Cl)C2(Cl)C3C4CC(C5OC45)C3C1(Cl)C2(Cl)Cl` (stereo not given) the Potency was “inactive”.
In the case of `ClC1=C(Cl)C2(Cl)C3C4C=CC(C4)C3C1(Cl)C2(Cl)Cl` (stereo not given), the Potency is reported as “inactive”.
With `CCC(CO)NC(=O)C1C=C2c3cccc4[nH]cc(c34)CC2N(C)C1` (stereo not given) the Potency was “inactive”.
For `CNC(=O)Oc1ccccc1OC(C)C`, the Potency was “inactive”.
For `Nc1ncn[nH]1`, the Potency was “inactive”.
For `CC(N)C(O)c1ccc(O)c(O)c1` (stereo not given), the Potency was “inactive”.
For `C=C(C)c1cc2cc(C(C)=O)c(O)cc2o1`, the Potency was “inactive”.
In the case of `CC1O[C@@H](OC2CC(O)[C@@]3(CO)C4C(O)C[C@@]5(C)C(C6=CC(=O)OC6)CC[C@]5(O)C4CC[C@]3(O)C2)C(O)C(O)C1O` (stereo not given in full), the Potency is reported as “inactive”.
In the case of `CCCCCCCCCc1ccc(O)cc1`, the Potency is reported as “inactive”.
For `Cc1cc(OC(=O)N2CCCCC2)c(C(C)C)cc1[N+](C)(C)C`, the Potency was “inactive”.
For `O=C1C=C2C=CC3C[C@@]2(O1)C1CCCCN31` (stereo not given in full), the Potency was “inactive”.
For `CN(C)C1C(=O)C(C(N)=O)=C(O)[C@@]2(O)C(=O)C3=C(O)c4c(O)ccc(Cl)c4[C@](C)(O)C3CC12` (stereo not given in full), the Potency was “inactive”.
For `CC(C)Nc1nc(Cl)nc(NC(C)C)n1`, the Potency was “inactive”.
In the case of `CNC(Cc1c[nH]c2ccccc12)C(=O)O` (stereo not given), the Potency is reported as “inactive”.
With `CC1CC2CC(=O)C3CCCN4CCCC2[C@]34C1` (stereo not given in full) the Potency was “inactive”.
In the case of `C=C1C2CC[C@@]3(C)C(c4ccoc4)OC(=O)C[C@@]13OC1CC(=O)C(C)(C)C(C(OC(C)=O)C(=O)OC)[C@@]12C` (stereo not given in full), the Potency is reported as “inactive”.
In the case of `CC(C)c1cc2c(c(O)c1O)[C@]1(C(=O)O)CCCC(C)(C)C1CC2` (stereo not given in full), the Potency is reported as “inactive”.
For `CC(=O)C1CCC2C3CCC4CC(O)CCC4(C)C3CC(O)C12C` (stereo not given), the Potency was “inactive”.
For `FC(F)(F)c1cccc(N2CCNCC2)c1`, the Potency was “inactive”.
For `CCCCOC(=O)c1ccccc1C(=O)OCCCC`, the Potency was “inactive”.
With `CC1=C2CCC3C4CCC(=O)[C@@]4(C)CCC3[C@]2(C)CCC1=O` (stereo not given in full) the Potency was “inactive”.
For `C[C@@]12CCC(O)C[C@H]1CCC1C2CC[C@]2(C)C(=O)CCC12` (stereo not given in full), the Potency was “inactive”.
For `N#CC(O[C@@H]1OC(COC2OC(CO)C(O)C(O)[C@@H]2O)C(O)C(O)C1O)c1ccccc1` (stereo not given in full), the Potency was “inactive”.
With `C[C@]12CCC3C(C=CC4=CC(=O)CC[C@]43C)C1CC[C@]2(O)CCC(=O)O` (stereo not given in full) the Potency was “inactive”.
For `CNC(=O)CSP(=S)(OC)OC`, the Potency was “inactive”.
With `CC(=O)C1=C(O)C2C3c4c[nH]c5cccc(c45)CC3C(C)(C)N2C1=O` (stereo not given) the Potency was “inactive”.
With `O=S1OCC2C(CO1)C1(Cl)C(Cl)=C(Cl)C2(Cl)C1(Cl)Cl` (stereo not given) the Potency was “inactive”.
In the case of `CC1CC[C@]2(NC1)OC1CC3C4CC=C5CC(O)CC[C@@]5(C)C4CC[C@]3(C)C1C2C` (stereo not given in full), the Potency is reported as “inactive”.
For `NC(=NCCCC(N)C(=O)O)N[N+](=O)[O-]` (stereo not given), the Potency was “inactive”.
With `CCC1/C=C/C=CCC(C)C(O)[C@@](C)(O)C(=O)C(C)C(O)C(C)C(=O)C(C)C(O)C(C)C=CC(=O)O[C@H]2C(C)C(CC1)O[C@]1(CCC(C)C(CC(C)O)O1)C2C` (stereo not given in full) the Potency was “inactive”.
In the case of `C#CCOS(=O)OC1CCCCC1Oc1ccc(C(C)(C)C)cc1` (stereo not given), the Potency is reported as “inactive”.
For `CC(C)=CCCC1(C)C=Cc2c(O)c3c(c(CC=C(C)C)c2O1)OC12C(=CC4CC1C(C)(C)OC2(C/C=C(/C)C(=O)O)C4=O)C3=O` (stereo not given), the Potency was “inactive”.
With `CC1=NCCc2c1[nH]c1cc(O)ccc21` the Potency was “inactive”.
With `O=C1C(Cl)=C(Cl)C(=O)C(Cl)=C1Cl` the Potency was “inactive”.
For `C[C@@]12CC(c3ccoc3)OC(=O)C1CC[C@@]1(C)C2C2C=C[C@@]1(O)C(=O)O2` (stereo not given in full), the Potency was “inactive”.
In the case of `O=C1CC2OCC=C3CN4CC[C@@]56c7ccccc7N1C5C2C3CC46` (stereo not given in full), the Potency is reported as “inactive”.
With `COc1cc2c(cc1OC)C(C)NCC2` (stereo not given) the Potency was “inactive”.
In the case of `CCc1cccc(CC)c1N(COC)C(=O)CCl`, the Potency is reported as “inactive”.
In the case of `COC(=O)NC(=S)Nc1ccccc1NC(=S)NC(=O)OC`, the Potency is reported as “inactive”.
